# Screening results deposited in PubChem by National Center for Advancing Translational Sciences (NCATS).
# Hits are enriched below; roughly 3% of the tested compounds scored in any of these assays.
# Tau ThT inhib = tau fibrillization inhibition (ThT binding); 270,000 tested, 2.1% active; recombinant tau K18 P301L, heparin-induced fibrillization, ThT fluorescence; Potency, µM (titrated, usually from 57.4 µM), for the others: at the highest dose activity, negative = inhibition, usual class: inhibitors; AID 1460; also: nearly all actives have a fitted effect of over 55% in size
# Target sequence (P10636 561-689 P618L limits assumed): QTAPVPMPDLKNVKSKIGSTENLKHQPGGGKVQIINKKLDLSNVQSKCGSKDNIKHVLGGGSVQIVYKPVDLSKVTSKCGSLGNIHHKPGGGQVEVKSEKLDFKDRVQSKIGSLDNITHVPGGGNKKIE
#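 ThT emission at 510 nm, taken 1 hr after adding 30 uM dye, quantifies aggregates formed when 20 uM heparin acts on human tau K18 P301L for 6 hr at 37 C.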
# Tau FP inhib = blocks human tau fibril formation measured by polarization; Potency, µM (series often up to 57.7 µM), for the others: top-dose activity, negative = inhibition, usual class: inhibitors; 280,000 tested, 0.39% active; P10636; K18 P301L tau heparin fibrillization, Alexa594 FP, 6 h; also: nearly all actives have a fitted effect of over 55% in size
#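 Human tau K18 […] P301L fragment, 15 uM unlabeled plus 0.24 uM Alexa 594-labeled tau (final), with compound and 20 uM heparin in 100 mM sodium acetate pH 7; 6 hr at 37 C, then Alexa 594 FP read.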
# TexasRed fluor = Texas Red fluorescence interference in TRb-SRC2 counter-screen; 280,000 tested, 0.29% active; AID 1479; TRb/SRC2 Texas Red total fluorescence interference; Potency, µM (doses to about 106 µM), inactives show top-dose fluorescence change, negative = quenching; active = well fitted curve in either direction with a large enough effect; inconclusive = small, poorly fitted or top-dose-only effect
#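 Flags fluorescent or light-absorbing compounds by total fluorescence, S + 2P, at 555 nm excitation and 632 nm emission. Mixture: 20 nM Texas Red SRC2 peptide, 0.6 uM human TRb LBD, 1 uM T3, 5% DMSO; compound exposure 5 h at ambient temperature.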
# Tau fluor cs = counter-screen for tau fibril formation inhibitors; tau K18 P301L (four-repeat tau fragment) Alexa594 fluorescence, heparin fibrillization; Potency, µM (highest dose often 57.7 µM), for inactives: top-dose activity change, negative = decrease; 280,000 tested, 0.93% active; also: nearly all actives have a fitted effect of over 55% in size
#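 Human K18 P301L tau (15 uM unlabeled plus 0.24 uM Alexa 594-labeled, final) in 100 mM sodium acetate pH 7 was mixed with compound and 20 uM heparin and incubated 6 hr at 37 C.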
# TRb-SRC2 inh = TRbeta-SRC2 interaction inhibition; 280,000 tested, 0.065% active; P10828; Potency, µM (highest dose often 106 µM), inactives show at the top dose activity change, negative = inhibition, most hits filed as inhibitors; TRbeta-SRC2 peptide binding, fluorescence polarization; receptor liganded with 1 µM T3; AID 1469;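 also: plate controls were bound peptide for no effect and peptide without receptor for full effect; nearly all actives have a fitted effect of over 50% in size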
# Target sequence (P10828 whole entry, looked up): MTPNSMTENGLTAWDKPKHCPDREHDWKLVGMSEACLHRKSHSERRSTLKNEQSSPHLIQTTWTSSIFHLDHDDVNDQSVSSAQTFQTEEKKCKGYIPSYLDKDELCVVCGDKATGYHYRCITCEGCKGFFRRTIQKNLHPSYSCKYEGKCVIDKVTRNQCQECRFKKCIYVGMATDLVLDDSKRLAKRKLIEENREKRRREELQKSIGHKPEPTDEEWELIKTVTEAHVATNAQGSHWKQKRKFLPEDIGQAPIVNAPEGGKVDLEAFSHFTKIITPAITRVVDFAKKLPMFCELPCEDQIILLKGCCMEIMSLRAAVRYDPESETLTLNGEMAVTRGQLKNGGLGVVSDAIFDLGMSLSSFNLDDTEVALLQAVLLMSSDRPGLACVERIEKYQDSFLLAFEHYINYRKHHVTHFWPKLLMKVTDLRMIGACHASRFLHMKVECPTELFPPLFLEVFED
#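 Assay buffer: 20 mM Tris-HCl, 100 mM NaCl, 10% glycerol, 1 mM EDTA, 0.01% NP-40, 1 mM DTT, 1 uM T3, 5% DMSO; TRb LBD 0.6 uM, Texas Red SRC2 20 nM; FP after 5 hr.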
# The depositor's hits bear a star; ? = inconclusive; nt = not tested or not shown; [ ] = remark or other dose. Unless noted, calls follow the shape of the dose curve; as a rule, active = well fitted curve in the direction sought with a large enough effect; inconclusive = small, poorly fitted or top-dose-only effect, or another doubt; inactive = no such curve, though single readings can be large; an effect the other way counts as inactive or inconclusive. Unless noted, % is scaled to controls: 0 for no effect and ±100 for the full control effect; potency is read from the fitted curve at half-maximal effect.
SMILES,Tau ThT inhib,Tau FP inhib,TexasRed fluor,Tau fluor cs,TRb-SRC2 inh
Cc1cccc(N=C2NC(=O)/C(=C/C=C/c3ccco3)S2)c1,5µM*,-9%,-17%,-28%,14%
Cc1[nH]c2c(ccc3ccccc32)c1C1C(CCN)C1(C)C (stereo not given),?,?,-4%,16µM*[quencher],-15%
COc1ccc(-c2nn(C)c3sc(C(=O)Nc4cccc(F)c4)cc23)cc1OC,-6%,13µM*,-2%,?,-2%
O=C(CCN1C(=O)/C(=C/C=C/c2ccccc2)SC1=S)Nc1nc2ccccc2s1,3.5µM*,5%,2%,-22%,0%
COC1=C/C(=C/c2c(N)n3nc(-c4ccc(C)cc4)sc3nc2=O)C=CC1=O,10µM*,1%,-2%,?,7%
CC(C)(C)OC(=O)N1CCC(c2c(C(=O)Nc3ccc4c(c3)OCCO4)cnn2-c2ccccc2)CC1,-10%,5%,0%,?,-4%
COc1cc(-c2nc3ccc(C)cn3c2Nc2ccc(Cl)cc2)ccc1O,?,?,-2%,8.9µM*[quencher],-8%
Clc1ccc(-c2csc(N/N=C/c3ccc4c(c3)OCO4)n2)cc1,8.9µM*,-2%,-19%,11µM*[quencher],-1%
COc1ccc(CN2C(=O)C(NC(=O)c3ccccc3C)(C(F)(F)F)N=C2c2ccccc2)cc1 (stereo not given),-14%,-6%,-2%,-26%,2%
COc1cccc(Nc2nc(-c3ccc(O)cc3)cs2)c1,11µM*,8%,-7%,14µM*[quencher],-3%
COc1ccc(S(=O)(=O)Nc2cccc(F)c2)cc1C,0%,-5%,-1%[53 µM],-15%,-10%[53 µM]
S=C(Nc1ccc2cn[nH]c2c1)Nc1ccccc1Cl,14µM*,-15%,2%,?,6%
Nc1cc2sc(-c3ccc(C(=O)O)cc3)nc2cc1Cl,?,2%,-9%,-21%,12%
COc1ccc(S(=O)(=O)NCCSc2nnnn2-c2ccccc2)cc1OC,-15%,-11%,8.9µM*[quencher],?,-8%
O=c1[nH]n2c(=O)c3c([nH]c2c1N=Nc1cccc(Cl)c1)CCCC3,2.8µM*,-6%,-1%,?,1%
COc1c(O)c(O)cc2c1oc1c3cc(C)ccc3oc(=O)c21,8.9µM*,?,?,10µM*[quencher],10%
CSCC[C@H](NC(=O)[C@H](Cc1c[nH]c2ccccc12)NC(=O)CNC(=O)[C@H](Cc1ccc(O)cc1)NC(=O)[C@H](C)NC(=O)[C@H](CCC(=O)O)NC(=O)[C@H](CCC(=O)O)NC(=O)[C@H](CCC(=O)O)NC(=O)[C@H](CCC(=O)O)NC(=O)[C@H](CCC(=O)O)NC(=O)[C@H](CC(C)C)NC(=O)[C@H](Cc1c[nH]c2ccccc12)NC(=O)[C@@H]1CCCN1C(=O)CNC(=O)[C@@H]1CCC(=O)N1)C(=O)N[C@@H](CC(=O)O)C(=O)N[C@@H](Cc1ccccc1)C(=O)NCC(=O)O,nt,nt,2%,nt,2%
O=C(N/N=C/c1ccc(-c2ccc(S(=O)(=O)Nc3ncccn3)cc2)o1)c1cc2ccccc2cc1O,14µM*,?,16µM*[quencher],?,?
Oc1ccc(-c2nc(-c3ccccc3)c(-c3ccc(Br)cc3)[nH]2)cc1,28µM*,?,-4%,8.9µM*[quencher],6%
CCOC(=O)c1c(N)sc(C(N)=O)c1C,-8%,-3%,0%,1%,-11%
Cc1nn(-c2ccccc2)c2c1N(CC(=O)N1CCN(c3ccc(F)cc3)CC1)C(=O)CS2,-9%,1%,-2%,-4%,4%
N#CC(=C(/N)Sc1ccccc1N)/C(C#N)=C(\N)Sc1ccccc1N,14µM*,nt,-4%,18µM*[quencher],6%
COc1ccccc1-n1c(C)c2c(OC)cccc(=O)c2c1C,?,-4%,-2%,-9%,-3%
COc1ccc(-c2cc(C(F)(F)F)nc(SCC(=O)N3CCCCC3)n2)cc1,4%,-9%,6%,-2%,-3%
COc1ccccc1CNC(=O)c1ccc(Cn2c(SCc3ccccc3)nc3cccnc32)cc1,-17%,0%,?,?,-6%
SMILES,Tau ThT inhib,Tau FP inhib,TexasRed fluor,Tau fluor cs,TRb-SRC2 inh
N#C/C(=C\c1ccccc1OCc1ccc(C(=O)O)cc1)C(=O)Nc1ccc(O)cc1,?,9%,-6%,-10%,12%
CCCN1C(=O)/C(=C2\SC(N3CCCCC3)=NC2=O)c2ccccc21,16µM*,3%,-7%,?,0%
CC(=O)NC1=C(NC2CCS(=O)(=O)C2)C(=O)c2ccccc2C1=O (stereo not given),12%,7%,1%,8%,14%
N#Cc1nc(-c2cccs2)oc1NCc1ccc(Cl)cc1,-10%,?,-3%,18µM*[quencher],7%
CCOC(=O)c1ccccc1C,nt,nt,-4%[201 µM],nt,7%[201 µM]
COc1ccc(/C=C/C(=O)c2ccoc2)cc1,?,17%,-3%,3%,-4%
Cc1ccc2c(c1)-c1nc(-c3ccc(Cl)cc3)cc(-c3coc4ccccc4c3=O)c1CO2,-5%,-1%,10µM*[quencher],-11%,0%
CC(C)CCNC(=O)c1ccc(Cn2c(=O)c3cccn3c3cccnc32)cc1,3%,-7%,0%,-8%,0%
COC(=O)c1cc(OC)c(OC)cc1NCC(=O)Nc1cccc(C(F)(F)F)c1,?,?,-3%[53 µM],18µM*[quencher],6%[53 µM]
O=C1/C(=C\c2ccco2)SC(=S)N1c1ccc(O)cc1,18µM*,-9%,-11%,?,3%
CCOC(=O)c1sc2cccc(F)c2c1S(=O)(=O)N1CCN(c2cccc(Cl)c2)CC1,-6%,-14%,?,-24%,-1%
O=C(CNc1ccc2c(c1)OCO2)N/N=C\c1ccccc1Cl,?,3%,1%,?,-3%
Cc1ccsc1C1NC(=O)c2c(sc3c2CCN(C)C3)N1 (stereo not given),?,?,17%,-23%,-11%
CCn1cc(/C=C/C(=O)Nc2ccc(C)cc2Br)cn1,-10%,-3%,0%,2%,-1%
O=[N+]([O-])c1cc(Cl)c2cccnc2c1O,10µM*,-3%,-4%,-9%,7%
CCOC(=O)c1cc(-c2ccccc2)n(CC(=O)NC2CCC(C)CC2)c1C (stereo not given),2%,-2%,2%,-6%,-5%
Cc1ccc(C2=NOC(=O)/C2=C\C=C\c2ccccc2)cc1,13µM*,14µM*,-2%,?,0%
CCn1c(C(=O)Nc2c(C)cccc2C)cc2sc(Cl)cc21,3%,-3%,-18%,-7%,4%
COc1cccc([C@@H]2Oc3ccc(OC)cc3C(=O)[C@H]2OC(=O)NCCc2ccc(OC)c(OC)c2)c1,?,-4%,1%,-13%,4%
O=C(CNc1cccc2ccccc12)N/N=C/c1ccccn1,?,-1%,-3%,?,1%
CCCCOC(=O)C1=C(C)NC2(O)c3ccccc3C(=O)C12O (stereo not given),10µM*,?,-3%,-11%,0%
COc1ccc(-c2cnc(C)o2)cc1S(=O)(=O)Nc1ccc(C)c(N(C)C)c1,5%,5%,-2%,-13%,0%
